{"source": "paper PMC4552634", "about": "“A New Set of Chemical Starting Points with Plasmodium falciparum Transmission-Blocking Potential for Antimalarial Drug Discovery” (PLoS ONE, 2015)", "note": "The campaign covered roughly 13,000 compounds. About 3,200 (25%) showed an effect of 50% or more. Some of the results follow.", "data": [{"test_system": "P. falciparum stage V gametocytes", "design": "BacTiter-Glo ATP luminescence viability of purified stage V gametocytes in 384-well plates, per cent inhibition versus DMSO", "conditions": "48 h, 5 µM; inhibitor", "units": {"% Inhibition": "%"}, "values": [{"smiles": "O=S(=O)(Nc1cccc(CCN2CCC(N3CCCCC3)CC2)c1)c1cccc2cccnc12", "note": "[TCMDC-134074]", "% Inhibition": 50.45}, {"smiles": "CC(NCCc1cccc(Cl)c1)C(O)c1ccc(OCCCCCCOc2ccc(C(O)C(C)NCCc3cccc(Cl)c3)cc2)cc1", "note": "(stereo not drawn) [TCMDC-139334]", "% Inhibition": 98.69}, {"smiles": "Nc1nc(N)c2c(Oc3ccc(Cl)c(Cl)c3)cccc2n1", "note": "[TCMDC-137740]", "% Inhibition": -61.22}, {"smiles": "O=c1cc(NCCCNC2CCc3ccc(Cl)cc32)[nH]c2ccccc12", "note": "(stereo not drawn) [TCMDC-139365]", "% Inhibition": 84.72}, {"smiles": "c1ccc(CN2CCC(NCc3ccccc3-c3ccc(CNC4CCCC4)cc3)CC2)cc1", "note": "[TCMDC-140473]", "% Inhibition": 106.4}, {"smiles": "CC(C)N1CCCN(C(=O)C2CCN(c3ccc(C(=O)N4CCCC4)cn3)CC2)CC1", "note": "[TCMDC-135636]", "% Inhibition": 39.57}, {"smiles": "COc1ccc(CNCc2ccc(-c3ccc(-c4nc5cccc(C)c5[nH]4)s3)cc2)cc1.O=C(O)C(F)(F)F", "note": "[TCMDC-132727]", "% Inhibition": 15.75}, {"smiles": "Cc1nc(N)nc(N)c1C#CC1CCCC1", "note": "[TCMDC-137728]", "% Inhibition": 11.69}, {"smiles": "O=c1cc(NCCCNCc2ccc(Cl)c(Cl)c2)[nH]c2cc(F)cc(F)c12", "note": "[TCMDC-139408]", "% Inhibition": -8.545}, {"smiles": "Nc1nc(N)c2c(ccc3c2ccn3Cc2ccc3c(c2)OCO3)n1", "note": "[TCMDC-137808]", "% Inhibition": 102.2}, {"smiles": "Cc1nc(-c2cccc3c(NC(=O)N4CCc5cc6nccc(N7CCN(C)CC7)c6cc54)cccc23)no1", "note": "[TCMDC-139370]", "% Inhibition": -51.93}, {"smiles": "COc1cccc(C2CCN(CCN3CCC(CNC(=O)c4ccc(-c5ccc(C(F)(F)F)cc5)cc4)CC3)CC2)c1", "note": "[TCMDC-138830]", "% Inhibition": 71.94}, {"smiles": "Cc1cc(C(F)(F)F)cc(-n2ncc(-c3ccc(C(=O)NCCNCc4ccccc4)cc3)c2N)n1", "note": "[TCMDC-136659]", "% Inhibition": -53.07}, {"smiles": "Cc1csc2nc(-c3ccccn3)nc(Nc3ccncn3)c12", "note": "[TCMDC-138927]", "% Inhibition": 119.9}, {"smiles": "O=C(Nc1ccccc1C(F)(F)F)Nc1nn(Cc2c(F)cccc2Cl)cc1Br", "note": "[TCMDC-124365]", "% Inhibition": -20.4}, {"smiles": "CN1CCN(CCCN(Cc2ccc(-c3cccc(CNC4CCCC4)c3)cc2)C(=O)Nc2ccccc2)CC1", "note": "[TCMDC-140605]", "% Inhibition": 107.6}, {"smiles": "COc1ccc(-c2cccc(NC(=O)c3ccc(C#N)cc3)c2)cc1CN1CCCN(C)CC1", "note": "[TCMDC-132609]", "% Inhibition": -22.05}, {"smiles": "COc1ccc(CC(=O)NC(CCCN2CCC3(CC2)OCc2ccccc23)c2ccc(Cl)c(Cl)c2)cc1", "note": "(stereo not drawn) [TCMDC-141898]", "% Inhibition": -52.62}, {"smiles": "O=C(Nc1ccc(OC(F)(F)F)cc1)NC1CCN(c2ccnc3ccccc23)CC1", "note": "[TCMDC-133585]", "% Inhibition": -8.485}, {"smiles": "CN1CCCN(c2ccnc3cc4c(cc23)N(C(=O)c2ccc(Cl)c(Cl)c2)CC4)CC1", "note": "[TCMDC-140242]", "% Inhibition": 99.6}, {"smiles": "CCOc1ccc(NC(=O)c2ccc(NCCCN3CC(C)CC(C)C3)c([N+](=O)[O-])c2)cc1", "note": "(stereo not drawn) [TCMDC-125692]", "% Inhibition": 30.09}, {"smiles": "O=C(CCC1CCCCC1)NCCNc1cccc2ccccc12", "note": "[TCMDC-124017]", "% Inhibition": 107.9}, {"smiles": "CN(C)c1ccc(-c2csc(C(=O)NCC3CCN(Cc4cccc(C(F)(F)F)c4)C3)c2)cc1", "note": "(stereo not drawn) [TCMDC-134486]", "% Inhibition": 49.29}, {"smiles": "COc1cc2nc(N3CCC(CNC(=O)c4ccc(-c5ccc(C(=O)N(C)C)cc5OCCO)cc4)CC3)nc(N)c2cc1OC", "note": "[TCMDC-138766]", "% Inhibition": -18.75}, {"smiles": "COc1ccc(-c2cccc(NC(=O)c3cccc(C#N)c3)c2)cc1CNC(C)C", "note": "[TCMDC-132622]", "% Inhibition": 84.95}, {"smiles": "COc1cc(CNC[C@@H](O)[C@H](Cc2ccccc2)NC(=O)c2cc(OC(C)C)cc(N3CCCS3(=O)=O)c2)cc(OC)c1", "note": "[TCMDC-134559]", "% Inhibition": 3.73}, {"smiles": "Cc1cc(-c2ccc(NC(=O)c3coc4ccc(N5CC(C)N(C)C(C)C5)cc34)cc2C)cc(C)n1", "note": "(stereo not drawn) [TCMDC-141310]", "% Inhibition": -15.05}, {"smiles": "Cc1nc2ccc(Nc3nccc(-c4c(-c5cccc(NC(=O)c6c(F)cccc6F)c5)nn5ccccc45)n3)cc2nc1C", "note": "[TCMDC-135906]", "% Inhibition": -53.2}, {"smiles": "O=C(NCC1CCC(C(=O)NC2CCCc3ccccc32)CC1)c1ccc(O)c(-c2cccc([N+](=O)[O-])c2)c1", "note": "(stereo not drawn) [TCMDC-140882]", "% Inhibition": 10.62}, {"smiles": "O=C(NC1CCN(Cc2ccccc2)CC1)c1ccc(-c2nc3cc(Cl)c(F)cc3[nH]2)cc1", "note": "[TCMDC-140093]", "% Inhibition": -50.28}, {"smiles": "FC(F)(F)COc1c(CCNCCCCNCCc2ccc3ccccc3c2OCC(F)(F)F)ccc2ccccc12", "note": "[TCMDC-137169]", "% Inhibition": 119.3}, {"smiles": "Cc1ccc(CNC(=O)[C@H](CCCN)Nc2nc(NCC3CCCCC3)ncc2C)cc1", "note": "[TCMDC-134754]", "% Inhibition": 82.69}, {"smiles": "COc1cc(C)nc2ccc(NC(=O)Nc3cccc4ccccc34)cc12", "note": "[TCMDC-139397]", "% Inhibition": -27.18}, {"smiles": "CC(C)N1CCN(C(CN2CCN(CCCOc3cccc(-c4ccccc4)c3)CC2)c2ccc(F)cc2)CC1", "note": "(stereo not drawn) [TCMDC-135498]", "% Inhibition": 62.15}, {"smiles": "C=C(C)Cn1cc(C2CCN(CCN3CCC(CNC(=O)c4ccc(-c5ccc(C#N)cc5)cc4)CC3)CC2)c2ccccc21", "note": "[TCMDC-138854]", "% Inhibition": 103.5}, {"smiles": "CCN1CCC(NCc2ccc(-c3ccc(Cl)s3)cc2)CC1", "note": "[TCMDC-141263]", "% Inhibition": 93.74}, {"smiles": "Cc1cccc(C(=O)Nc2ccnc(N(C)CCCN(C)Cc3cccc(O)c3)c2)c1", "note": "[TCMDC-134953]", "% Inhibition": -14.35}, {"smiles": "Cc1cc(O)c2c(c1)OC(C)(C)C=C2C1=CCN(Cc2ccccc2)CC1", "note": "[TCMDC-131313]", "% Inhibition": -37.74}, {"smiles": "N#Cc1cc([N+](=O)[O-])ccc1-n1nc(-c2cccc(Cl)c2)n(CC2CCCO2)c1=S", "note": "(stereo not drawn) [TCMDC-134718]", "% Inhibition": 89.7}, {"smiles": "O=C(NCCN1CCCC1)c1cccc(-c2ccc(-c3nc4ccc(C(F)(F)F)cc4[nH]3)cc2)c1", "note": "[TCMDC-132322]", "% Inhibition": -42.59}, {"smiles": "CN1CCN(CCCN(Cc2csc(-c3ccc(CNCc4ccccc4)cc3)n2)C(=O)Nc2cccc(Cl)c2)CC1", "note": "[TCMDC-141794]", "% Inhibition": 15.5}, {"smiles": "N#Cc1ccc2c(c1)CCN(CCC1CCC(NC(=O)/C=C/c3c[nH]c4ccc(F)cc34)CC1)CC2", "note": "(stereo not drawn) [TCMDC-139667]", "% Inhibition": -9.203}, {"smiles": "Cc1cc(C(=O)CN2C(=O)NC(C)(c3cccc4ccccc34)C2=O)c(C)n1Cc1ccco1", "note": "(stereo not drawn) [TCMDC-125264]", "% Inhibition": 12.34}, {"smiles": "COc1ccc(C(=O)C2CC2CN2CC=C(c3c[nH]c4cccc(Br)c34)CC2)cc1", "note": "(stereo not drawn) [TCMDC-136801]", "% Inhibition": -30.41}, {"smiles": "COc1ccc(-c2ccc(S(=O)(=O)Nc3cc4c(cc3OC(C)C)CCNCC4)cc2)cc1", "note": "[TCMDC-141481]", "% Inhibition": 37.39}, {"smiles": "COc1ccc2c(NN=Cc3cccnc3)cc(C)nc2c1", "note": "[TCMDC-142037]", "% Inhibition": 80.26}, {"smiles": "CCCOC(=O)c1ccc(OCCCON2C(N)=NC(N)=NC2(C)C)cc1", "note": "[TCMDC-131715]", "% Inhibition": 8.227}, {"smiles": "CC(C)(O)CC(C)(C)c1cc(Cl)ccc1O", "note": "[TCMDC-131708]", "% Inhibition": -16.74}, {"smiles": "Cc1nnc2c(NC(=O)NC3CCCC3)cc3ccc(-c4cccc(CN5CCN(C)CC5)c4)cc3n12", "note": "[TCMDC-136730]", "% Inhibition": 98.59}, {"smiles": "CN1CCN(CC(=O)Nc2ccc(-c3cccc(-c4nc5ccc(F)cc5[nH]4)c3)cc2)CC1", "note": "[TCMDC-136973]", "% Inhibition": -61.95}, {"smiles": "Cc1ccc(-c2ccc3c(c2)C=C(C(=O)NC2CCN(CCNC(=O)c4cccc(C(F)(F)F)c4)CC2)CCC3)cc1", "note": "[TCMDC-141948]", "% Inhibition": -9.898}, {"smiles": "O=C(c1ccc2ccccc2n1)N1CCCc2cc(Br)ccc21", "note": "[TCMDC-134838]", "% Inhibition": -4.614}, {"smiles": "Nc1ncc(-c2ccc(Cl)c(Cl)c2)c(N)n1", "note": "[TCMDC-138994]", "% Inhibition": 6.577}, {"smiles": "Cc1[nH]c(C)c(-c2ccc(OCc3cc(C(F)(F)F)cc(C(F)(F)F)c3)nc2)c(=O)c1Cl", "note": "[TCMDC-135814]", "% Inhibition": 52.24}, {"smiles": "O=C(C=Cc1ccc(F)cc1)N1CCN(S(=O)(=O)c2ccc(Cl)cc2)CC1", "note": "[TCMDC-125028]", "% Inhibition": 63.42}, {"smiles": "CCc1ccc(CN2CCCCC(NC(=O)c3cc(-c4ccccc4F)cs3)C2)cc1", "note": "(stereo not drawn) [TCMDC-134461]", "% Inhibition": -44.42}, {"smiles": "CC[C@H](C)CNC(=O)c1cccc(-c2cccc(CNCC3CNCCCO3)c2)n1", "note": "(stereo partly drawn) [TCMDC-134217]", "% Inhibition": 48.98}, {"smiles": "COc1cc2nccc(Nc3cc(C)cc(O)c3)c2cc1OC.Cl", "note": "[TCMDC-138196]", "% Inhibition": -1.594}, {"smiles": "Cc1ccc(C)c(Cn2ccc3nc(N)nc(N)c32)c1", "note": "[TCMDC-137330]", "% Inhibition": 9.396}, {"smiles": "Cc1ccccc1-c1nc2c(CN3CCC(O)(c4ccccc4)CC3)c(O)ccc2[nH]1", "note": "[TCMDC-136533]", "% Inhibition": 40.24}, {"smiles": "Cc1ccc(C)c(-n2c(SCC(=O)Nc3ccc(C(N)=O)cc3)nnc2-c2cccc(Cl)c2)c1", "note": "[TCMDC-124332]", "% Inhibition": 36.9}, {"smiles": "O=[N+]([O-])c1cccc(Nc2nccc(-c3cnn4ncccc34)n2)c1", "note": "[TCMDC-138697]", "% Inhibition": -28.72}, {"smiles": "O=C(NCc1cc2c(cc1Cl)OCO2)c1ccc(CNC2CCN(Cc3ccccc3)CC2)cc1", "note": "[TCMDC-140786]", "% Inhibition": 7.44}, {"smiles": "COc1cc2c(cc1S(=O)(=O)c1ccc(OCc3ccc(Cl)cc3)cc1)CCN(Cc1ccc(NC(C)=O)s1)CC2", "note": "[TCMDC-132326]", "% Inhibition": -7.841}, {"smiles": "O=C(NCCN1CCC(c2ccncc2)CC1)c1cccc(Nc2nccc(Nc3ccc(Oc4ccccc4)cc3)n2)c1", "note": "[TCMDC-138607]", "% Inhibition": -52.85}, {"smiles": "COc1cc(Br)ccc1N1CCN(CCCCNC(=O)c2ccc(NC(=O)c3ccc(Cl)cc3)cc2)CC1", "note": "[TCMDC-138257]", "% Inhibition": 6.971}, {"smiles": "N#Cc1ccc(NC(=O)c2ccc(Cc3ccc4c(c3)CCN(C3CCC3)CC4)cn2)cc1", "note": "[TCMDC-136453]", "% Inhibition": 22.22}, {"smiles": "COc1cc(C(F)(F)F)c2cc(CNCCCNc3nc4ccccc4[nH]3)[nH]c2c1", "note": "[TCMDC-140014]", "% Inhibition": 33.56}, {"smiles": "CSc1cccc(Nc2nc3ccc(S(=O)(=O)NC(C)C(C)C)cc3n2[C@H](C)C(C)(C)C)c1", "note": "(stereo partly drawn) [TCMDC-136239]", "% Inhibition": -63.84}]}]}
